Measurements as given in PubChem BioAssay (EPA / NIEHS).
Where “and” joins values, the source holds several entries; their conditions need not be identical. Identical values can stand only once. Some structures have more than one record in an assay (separate samples or runs), and their calls can disagree. Calls of active or inactive are those of the source. How the source made its calls: active means hit-call score of the fitted dose curve at least 0.9, where 1 is the maximum; inactive means score below 0.9.

Legend:
Settings in all cases: mRNA level, 48 h; actives raise or lower the signal
[1] = read-out: BCL2L11 (gene 10018); assay: LTEA_HepaRG_BCL2L11: Life Technologies and Expression Analysis (LTEA) Assay for Bcl-2 (BCL2L11) gene using HepaRG (AID 2283473)
Summary of the method: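 Differentiated human HepaRG cells in serum-free induction medium were exposed in duplicate for 48 h to eight concentrations (top 100 uM, half-log steps, 0.5% DMSO). BCL2L11 mRNA was quantified by TaqMan qRT-PCR, normalized to ACTB/GAPDH/POLR2A, bidirectional fit versus DMSO.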

[2] = read-out: Apolipoprotein A-V (APOA5) gene, APOA5 (gene 116519); assay: LTEA_HepaRG_APOA5: Life Technologies and Expression Analysis (LTEA) Assay for Apolipoprotein A-V (APOA5) gene using HepaRG (AID 2283474)
Summary of the method: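 Differentiated human HepaRG cells were exposed in duplicate for 48 h to eight half-log concentrations from 100 uM in 0.5% DMSO. APOA5 mRNA was quantified by TaqMan qRT-PCR, normalized to ACTB, GAPDH and POLR2A, and fitted bidirectionally against DMSO.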

[3] = read-out: Bcl-2 (BID) gene, BID (gene 637); assay: LTEA_HepaRG_BID: Life Technologies and Expression Analysis (LTEA) Assay for Bcl-2 (BID) gene using HepaRG (AID 2283476)
Summary of the method: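 Transcript levels of BID, measured by qRT-PCR and normalized to three housekeeping genes, were fitted bidirectionally against DMSO controls. Cells were HepaRG, dosed 48 h at up to 100 uM.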

[4] = read-out: Cytochrome P450 (CYP24A1), CYP24A1 (gene 1591); assay: LTEA_HepaRG_CYP24A1: Life Technologies and Expression Analysis (LTEA) Assay for Cytochrome P450 (CYP24A1) using HepaRG (AID 2283478)
Summary of the method: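 Differentiated HepaRG cells, pre-cultured 48 h, were exposed in duplicate for 48 h in serum-free induction medium to 8 half-log concentrations (top 100 uM, 0.5% DMSO). CYP24A1 mRNA was quantified by TaqMan qRT-PCR, normalized to ACTB/GAPDH/POLR2A, fitted bidirectionally versus DMSO.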

[5] = read-out: Cytochrome P450 (CYP1A2), CYP1A2 (gene 1544); assay: LTEA_HepaRG_CYP1A2: Life Technologies and Expression Analysis (LTEA) Assay for Cytochrome P450 (CYP1A2) using HepaRG (AID 2283479)
Summary of the method: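 Differentiated human HepaRG cells in serum-free induction medium were exposed in duplicate for 48 h to 8-point half-log concentrations up to 100 uM in 0.5% DMSO. CYP1A2 mRNA measured by qRT-PCR, normalized to ACTB, GAPDH, POLR2A; bidirectional fit vs DMSO.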

[6] = read-out: cysteine-aspartic acid protease (CASP8), CASP8 (gene 841); assay: LTEA_HepaRG_CASP8: Life Technologies and Expression Analysis (LTEA) Assay for cysteine-aspartic acid protease (CASP8) using HepaRG (AID 2283480)
Summary of the method: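 Differentiated human HepaRG cells, plated 48 h then switched to serum-free induction medium, were exposed in duplicate for 48 h to 8 half-log concentrations up to 100 uM in 0.5% DMSO. CASP8 mRNA was quantified by qRT-PCR, normalized to ACTB/GAPDH/POLR2A.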

[7] = read-out: Cytochrome P450 (CYP2B6), CYP2B6 (gene 1555); assay: LTEA_HepaRG_CYP2B6: Life Technologies and Expression Analysis (LTEA) Assay for Cytochrome P450 (CYP2B6) using HepaRG (AID 2283481)
Summary of the method: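 Differentiated HepaRG cells, serum-free induction medium, exposed 48 h in duplicate to 8-point half-log concentrations from 100 uM in 0.5% DMSO. CYP2B6 mRNA by qRT-PCR, normalized to ACTB, GAPDH, POLR2A; bidirectional fit versus DMSO.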

[8] = read-out: Cytochrome P450 2C19 (Homo sapiens) (UniProt P33261); assay: LTEA_HepaRG_CYP2C19: Life Technologies and Expression Analysis (LTEA) Assay for CYP2C19 using HepaRG (AID 2283482)
Summary of the method: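 Differentiated human HepaRG cells were exposed for 48 h in serum-free induction medium to 8 concentrations (top 100 uM, half-log steps, 0.5% DMSO). CYP2C19 mRNA was measured by qRT-PCR, normalized to ACTB/GAPDH/POLR2A, and fitted bidirectionally against DMSO.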

[9] = read-out: CYP2C8 (gene 1558); assay: LTEA_HepaRG_CYP2C8: Life Technologies and Expression Analysis (LTEA) Assay for CYP2C8 using HepaRG (AID 2283483)
Summary of the method: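 Differentiated human HepaRG cells were exposed for 48 h in serum-free induction medium to eight half-log concentrations up to 100 uM in 0.5% DMSO, in duplicate. CYP2C8 mRNA was measured by TaqMan qRT-PCR, normalized to ACTB, GAPDH and POLR2A, and fitted bidirectionally against DMSO.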

[10] = read-out: CYP2C9 (gene 1559); assay: LTEA_HepaRG_CYP2C9: Life Technologies and Expression Analysis (LTEA) Assay for CYP2C9 using HepaRG (AID 2283484)
Summary of the method: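 Differentiated human HepaRG cells were exposed 48 h in serum-free induction medium to eight half-log concentrations up to 100 uM in 0.5% DMSO. CYP2C9 mRNA was measured by qRT-PCR, normalized to ACTB, GAPDH and POLR2A, and fitted bidirectionally against DMSO.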

[11] = read-out: CYP4A11 (gene 1579); assay: LTEA_HepaRG_CYP4A11: Life Technologies and Expression Analysis (LTEA) Assay for CYP4A11 using HepaRG (AID 2283486)
Summary of the method: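 Differentiated HepaRG cells, serum-free induction medium, exposed 48 h in duplicate to 8-point half-log series from 100 uM in 0.5% DMSO. CYP4A11 mRNA measured by qRT-PCR, normalized to ACTB, GAPDH, POLR2A; bidirectional fit versus DMSO.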

[12] = read-out: Cytochrome P450 3A4 (Homo sapiens) (UniProt P08684); assay: LTEA_HepaRG_CYP3A4: Life Technologies and Expression Analysis (LTEA) Assay for CYP3A4 using HepaRG (AID 2283487)
Summary of the method: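 Differentiated HepaRG cells in serum-free induction medium exposed in duplicate for 48 h to 8 half-log concentrations up to 100 uM in 0.5% DMSO. CYP3A4 mRNA measured by qRT-PCR normalized to ACTB, GAPDH and POLR2A; bidirectional fit versus DMSO.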

[13] = read-out: DNA damage-inducible transcript 3 (DDIT3), DDIT3 (gene 1649); assay: LTEA_HepaRG_DDIT3: Life Technologies and Expression Analysis (LTEA) Assay for DNA damage-inducible transcript 3 (DDIT3) using HepaRG (AID 2283488)
Summary of the method: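 HepaRG plated 48 h, switched to serum-free induction medium, dosed 48 h (100 uM top, half-log, 8 pts, 0.5% DMSO, n=2); RNA isolated; DDIT3 by qRT-PCR; bidirectional curve fit vs DMSO.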

[14] = read-out: Pro-epidermal growth factor (Homo sapiens) (UniProt P01133); assay: LTEA_HepaRG_EGF: Life Technologies and Expression Analysis (LTEA) Assay for Epidermal growth factor (EGF) using HepaRG (AID 2283489)
Summary of the method: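 Differentiated human HepaRG cells, plated 48 h then switched to serum-free induction medium, were exposed for 48 h to test chemicals (8-point half-log series, top 100 uM, 0.5% DMSO). EGF mRNA was quantified by qRT-PCR, normalized to ACTB, GAPDH, POLR2A.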

[15] = read-out: Cytochrome P450 3A7 (Homo sapiens) (UniProt P24462); assay: LTEA_HepaRG_CYP3A7: Life Technologies and Expression Analysis (LTEA) Assay for CYP3A7 using HepaRG (AID 2283492)
Summary of the method: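 HepaRG cells plated 48 h, then dosed in serum-free induction medium for 48 h at 8 concentrations (top 100 uM, half-log steps, 0.5% DMSO). CYP3A7 mRNA by qRT-PCR, normalised to ACTB/GAPDH/POLR2A; bidirectional fit versus DMSO.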

[16] = read-out: Ezrin (EZR), EZR (gene 7430); assay: LTEA_HepaRG_EZR: Life Technologies and Expression Analysis (LTEA) Assay for Ezrin (EZR) using HepaRG (AID 2283491)
Summary of the method: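 Differentiated human HepaRG cells, 48 h after plating, were exposed in serum-free induction medium for 48 hours to eight half-log concentrations up to 100 uM in 0.5% DMSO. EZR mRNA was measured by TaqMan qRT-PCR, normalized to ACTB, GAPDH and POLR2A, and fitted bidirectionally against DMSO.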

Measured: AC50

Chain of Cytochrome P450 3A4 (Homo sapiens) (P08684 whole entry, looked up): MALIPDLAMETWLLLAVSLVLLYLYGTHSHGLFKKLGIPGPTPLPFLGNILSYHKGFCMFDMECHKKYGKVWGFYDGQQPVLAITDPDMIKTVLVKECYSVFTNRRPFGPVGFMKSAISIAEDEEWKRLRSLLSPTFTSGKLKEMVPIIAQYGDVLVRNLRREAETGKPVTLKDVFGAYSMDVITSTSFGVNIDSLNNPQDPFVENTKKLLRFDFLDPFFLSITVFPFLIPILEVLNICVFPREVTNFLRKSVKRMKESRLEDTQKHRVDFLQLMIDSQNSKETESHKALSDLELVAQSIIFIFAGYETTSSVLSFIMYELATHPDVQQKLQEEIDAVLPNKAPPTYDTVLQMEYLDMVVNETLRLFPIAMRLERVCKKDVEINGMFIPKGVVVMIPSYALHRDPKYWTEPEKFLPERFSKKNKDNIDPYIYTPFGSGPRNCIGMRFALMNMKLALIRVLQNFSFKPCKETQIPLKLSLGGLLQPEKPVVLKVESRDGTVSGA
Chain of Cytochrome P450 3A7 (Homo sapiens) (P24462 whole entry, looked up): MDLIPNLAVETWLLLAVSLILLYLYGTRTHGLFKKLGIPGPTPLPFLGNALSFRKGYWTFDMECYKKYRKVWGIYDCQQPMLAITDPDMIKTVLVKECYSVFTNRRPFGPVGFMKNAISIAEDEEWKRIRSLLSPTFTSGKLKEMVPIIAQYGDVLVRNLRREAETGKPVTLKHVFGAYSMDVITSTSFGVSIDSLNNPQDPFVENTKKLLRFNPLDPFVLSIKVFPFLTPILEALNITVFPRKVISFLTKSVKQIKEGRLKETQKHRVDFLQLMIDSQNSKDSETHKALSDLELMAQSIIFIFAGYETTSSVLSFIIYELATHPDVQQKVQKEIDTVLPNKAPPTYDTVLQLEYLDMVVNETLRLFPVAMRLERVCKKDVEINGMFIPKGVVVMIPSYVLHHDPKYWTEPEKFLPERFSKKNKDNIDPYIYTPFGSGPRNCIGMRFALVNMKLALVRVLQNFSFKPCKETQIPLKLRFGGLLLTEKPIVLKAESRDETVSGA
Chain of Cytochrome P450 2C19 (Homo sapiens) (P33261 whole entry, looked up): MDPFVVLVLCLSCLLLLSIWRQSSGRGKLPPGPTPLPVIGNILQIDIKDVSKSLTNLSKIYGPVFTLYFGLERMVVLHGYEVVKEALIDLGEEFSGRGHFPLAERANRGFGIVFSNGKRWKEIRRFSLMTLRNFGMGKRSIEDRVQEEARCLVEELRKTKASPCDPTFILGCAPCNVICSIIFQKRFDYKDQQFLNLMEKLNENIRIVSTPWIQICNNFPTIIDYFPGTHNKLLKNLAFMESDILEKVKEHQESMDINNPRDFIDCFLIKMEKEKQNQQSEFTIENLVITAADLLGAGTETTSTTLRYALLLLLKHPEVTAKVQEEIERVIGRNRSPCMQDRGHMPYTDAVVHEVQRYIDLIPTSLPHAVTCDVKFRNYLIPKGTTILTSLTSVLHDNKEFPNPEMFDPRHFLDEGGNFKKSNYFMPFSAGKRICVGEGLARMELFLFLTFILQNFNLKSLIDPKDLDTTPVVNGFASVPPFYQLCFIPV

S=C([S-])NCCNC(=S)[S-].[Mn+2]
inactive: [1] | [3] | [4]
active: [2] 3.64 µM | [5] 654 nM | [6] 3.99 µM | [7] 2.35 µM | [8] 4.61 µM | [9] 2.31 µM | [10] 2.23 µM | [11] 3.33 µM | [12] 3.36 µM | [13] 6.1 µM | [14] 5.3 µM | [15] 3.49 µM

O=C(O)C1(C(=O)Nc2ccc(Cl)cc2Cl)CC1
inactive: [1] | [3] | [4] | [5] | [6] | [13] | [16]
active: [2] 74.9 µM | [7] 66.9 µM | [8] 76.5 µM | [9] 82.6 µM | [10] 71.9 µM | [11] 84.8 µM | [12] 75.4 µM | [14] 31.6 µM | [15] 91 µM

S=C(S)NCCNC(=S)S.[Mn+2].[S-]C([S-])=NCCN=C([S-])[S-].[Zn+2]
active: [1] 3.84 µM | [2] 1.22 µM and 1.49 µM and 1.99 µM | [5] 502 nM and 444 nM and 615 nM | [6] 1.18 µM and 2.18 µM and 1.55 µM | [7] 1.05 µM and 1.1 µM and 1.15 µM | [8] 1.4 µM and 1.55 µM | [9] 1.13 µM and 1.15 µM and 1.5 µM | [10] 823 nM and 816 nM and 891 nM | [11] 1.38 µM and 1.51 µM and 1.36 µM | [12] 827 nM and 1.11 µM and 1.02 µM | [13] 3.87 µM and 1.87 µM and 1.64 µM | [14] 2.3 µM and 673 nM | [15] 947 nM and 1.22 µM and 1.41 µM
inactive: [1] | [3] | [4] | [14]
